Values joined by “and” are separate entries in the source; they are usually repeats but may differ in a detail not shown here. Equal entries are not always repeated. In all, about 340,000 compounds went through this assay and about 1,000 (0.29%) were called active. A selection follows. Results with a measured potency or affinity are listed apart. Values without a mark were called inactive. Cut-off read from the data, not from the text of the source: inconclusive = inhibition above about 27% without an active follow-up result; inactive = below that.
Assay: H1N1 influenza NS1A inhibitors, functional cell based assay (AID 504329)
Conditions: percent inhibition, at 12.5 µM, active compounds read high

First: O=C(Oc1cccc(F)c1)c1ccc2c(=O)n3c(nc2c1)CCC3
Second: COc1ccc2c(=O)cc(-c3ccccc3F)oc2c1
The inhibition of the first is higher: 3.05% for the first, -4.71% for the second.

First: N#CCO/N=C/C(=O)Nc1ccc(F)cc1F
Second: O=C(COc1ccc(Cl)cc1)NCc1nnc(SCC(=O)Nc2ccc(F)cc2F)o1
The inhibition of the first is lower: -11.8% for the first, 12.3% for the second.

Compared with O=C(O)c1ccc(Nc2nc(-c3ccccc3)nc3ccccc23)cc1, O=C(O)c1ccccc1P(=O)(c1ccccc1)c1ccccc1 is higher in inhibition: -15.2% for the first, 7.4% for the second.

Compared with Cc1ccc2nc(-c3ccc(NC(=O)COC(=O)c4ccco4)cc3)sc2c1, Cc1ccc(NC(=O)COc2ccc(C(=O)c3ccccc3)cc2)c(O)c1 is higher in inhibition: -4.32% for the first, 8.15% for the second.

First: COc1ccc(N(CC(=O)NC2CCCCC2)S(=O)(=O)c2cccnc2)cc1
Second: COc1ccc(N2CCN(C(=O)c3ccc(S(=O)(=O)NCc4ccco4)cc3)CC2)cc1
The inhibition of the first is lower: -1.53% for the first, 6.25% for the second.

Going from CC(C)n1cnnc1SCC(=O)NC(=O)c1ccccc1 to O=C(CCCc1ccccc1)Nc1nncs1, the inhibition rises from -13.7% to 0.92%.

First: O=C(CSc1nc(=O)n(CCCN2CCOCC2)c2c1CCC2)Nc1ccc(F)cc1F
Second: COc1ccc(/C=C2/Sc3ccc(C(=O)NCCCN4CCOCC4)cc3NC2=O)cc1OC
The inhibition of the first is lower: 0.02% for the first, 9.94% for the second.

First: CCOC(=O)c1cnc(N2CCN(c3ccccc3)CC2)[nH]c1=O
Second: CCOC(=O)c1cnc(Cc2ccccc2)[nH]c1=O
The inhibition of the first is higher: -0.51% for the first, -2.72% for the second.

First: O=C(c1cccc(N2C(=O)C3C4C=CC(C4)C3C2=O)c1)N1CCN(c2ccc(F)cc2)CC1 (configuration not stated)
Second: CC(=O)Nc1ccc(S(=O)(=O)N2CCN(c3ccc(C)c(Cl)c3)CC2)cc1
The inhibition of the first is higher: -2.51% for the first, -15.9% for the second.

Compared with COC(=O)c1ccc(NC(=S)N2CCC(C(N)=O)CC2)cc1, CCOC(=O)C1CCN(C(=O)CCNS(=O)(=O)c2cc(Br)cnc2N)CC1 is higher in inhibition: -11.5% for the first, -2.4% for the second.

Going from O=C(O)c1ccccc1C(=O)O to Cc1ccc(C(=O)NNC(=O)c2ccc3ccccc3c2O)cc1, the inhibition falls from 3.33% to -5%.

Going from O=C(NCc1ccco1)/C(=C/c1ccc([N+](=O)[O-])cc1)NC(=O)c1ccco1 to O=C(CSc1ccc(-c2ccccn2)nn1)c1ccc([N+](=O)[O-])cc1, the inhibition rises from -2.93% to 27.3%.

Compared with Cc1ccc(CN2CCN(Cc3cn(C(C)C)c4ccccc34)CC2CCO)o1 (configuration not stated), Cc1ccc(CN2CCNC(=O)C2CC(=O)NCCCn2ncc3ccccc32)o1 (configuration not stated) is lower in inhibition: 14.6% for the first, -1.25% for the second.

First: Cc1sc2nc(SCC(=O)Nc3cccc(C(=O)O)c3)[nH]c(=O)c2c1C
Second: CCOC(=O)C1=C(C)N=c2s/c(=C/c3cccc([N+](=O)[O-])c3O)c(=O)n2C1c1ccc(OC)cc1OC (configuration not stated)
The inhibition of the first is lower: -8.26% for the first, 22.2% for the second.

Compared with CCOC(=O)C1=C(C)N=c2s/c(=C/c3cccc([N+](=O)[O-])c3O)c(=O)n2C1c1cc(OC)c(OC)c(OC)c1 (configuration not stated), CCOC(=O)c1ccccc1NC(=O)/C=C/c1cc(OC)c(OC)c(OC)c1 is lower in inhibition: 20.1% for the first, -4.73% for the second.

First: CCc1ccc(C(=O)C(C)OC(=O)CNS(=O)(=O)c2ccc(C)cc2)cc1 (configuration not stated)
Second: Cc1ccc(CSC2=NCCN2C(=O)c2ccc([N+](=O)[O-])cc2)cc1
The inhibition of the first is lower: -0.69% for the first, 5.18% for the second.

Compared with COc1ccc(C=C2C(=O)c3ccccc3C2=O)cc1O, COc1cc(C=C2C(=O)c3ccccc3C2=O)ccc1O is lower in inhibition: 16.6% for the first, -20.5% for the second.

Going from CCn1c(C)nc2cc(C(=O)NN=Cc3ccccc3OC(F)F)ccc21 to CCN(CC)CC(O)Cn1c(C)c(-c2ccccc2)c2cc([N+](=O)[O-])ccc21 (configuration not stated), the inhibition rises from -6.28% to 27.4%.

First: CCCN1CCC(=O)N(CCOc2ccccc2)CC1
Second: CC(C)CN1CCC(=O)N(CCOc2ccccc2)CC1
The inhibition of the first is lower: -8.48% for the first, 2.95% for the second.

Compared with Cc1ccc(-n2c(O)c(C=NC3CCS(=O)(=O)C3)c3ccccc3c2=O)c(C)c1 (configuration not stated), COc1cc(-c2cc(=O)c3ccccc3o2)ccc1O is lower in inhibition: 9.46% for the first, -19% for the second.

First: c1ccc(CSc2ccc(-c3ccccn3)nn2)cc1
Second: O=C(CSc1ccc(-c2ccccn2)nn1)c1ccc(F)cc1
The inhibition of the first is higher: -2.51% for the first, -9.8% for the second.

First: c1ccc(CSc2ccc(-c3cccnc3)nn2)nc1
Second: c1cncc(CSc2ccc(-c3cccnc3)nn2)c1
The inhibition of the first is lower: -9.97% for the first, 0.64% for the second.

First: Clc1ccc(-c2ccc(SCc3ccccn3)nn2)cc1
Second: COc1ccc(-c2nsc3c(SCc4ccccc4)ncnc23)cc1
The inhibition of the first is higher: 0.43% for the first, -10.6% for the second.

Going from Cc1onc(-c2ccc(Cl)cc2Cl)c1-c1csc(N/N=C/c2ccccc2)n1 to Fc1ccc(/C=N/n2cnn(Cc3ccccc3Cl)c2=S)cc1, the inhibition rises from -21.5% to -7.06%.

Compared with CN(C(=O)c1ccc(NC(=O)Cc2cccc(NC(=O)C3CCCN(C(=O)C4CCCCC4)C3)c2)cc1)C1CCCC1 (configuration not stated), COc1ccc(S(=O)(=O)Nc2ccc3c(c2)C(=O)N([C@H](C)CO)C[C@H](C)[C@@H](CN(C)C(=O)Nc2ccccc2)O3)cc1 is higher in inhibition: -1.36% for the first, 6.6% for the second.

Going from CCS(=O)(=O)N1CCN(S(=O)(=O)c2ccc(S(=O)(=O)NC3CC3)cc2)CC1 to Cc1nc2sccn2c(=O)c1S(=O)(=O)N1CCN(c2cccc(C(F)(F)F)c2)CC1, the inhibition falls from 7.16% to 3.59%.

Going from CCNC(=S)N1CCN(c2ccccc2OCC)CC1 to C/C=C(\C)CN1CCN(c2ccccc2)CC1, the inhibition falls from 0.76% to -6.09%.

Compared with CCO[C@H]1OC(C(=O)N2CCN(Cc3ccc4c(c3)OCO4)CC2)=C[C@@H](C2CCCCC2)[C@@H]1CCCO, O=[N+]([O-])c1nn(-c2ccc3c(c2)OCCO3)n(O)c1=NC1CCCCC1 is higher in inhibition: 8.35% for the first, 9.84% for the second.

Compared with CC(C)N(Cc1nc(-c2ccc(Cl)cc2)no1)Cc1nccn1C, CC(C)n1c2ccccc2c2cc([N+](=O)[O-])ccc21 is higher in inhibition: -7.64% for the first, 3.2% for the second.

Going from CCOC(=S)SCc1cn2cccc(C)c2n1 to COc1cccc2c(Cl)c(CC=C(Cl)Cl)c(C)nc12, the inhibition rises from 4.77% to 8.95%.

First: CNc1ccc(Oc2nc([N+](=O)[O-])nn2C)cc1
Second: COc1ccc(Nc2nc3c([nH]2)c(=O)[nH]c(=O)n3C)cc1
The inhibition of the first is higher: -2.73% for the first, -6.85% for the second.

Compared with O=S(=O)(NCC1COc2ccccc2O1)c1ccc2ccccc2c1 (configuration not stated), COc1ccc(N=Nc2ccc3ccccc3c2)c(O)c1 is higher in inhibition: 1.74% for the first, 25.1% for the second.

Compared with Cn1c(/C(C#N)=C(\O)c2cccc(F)c2)nc2ccccc21, N#Cc1cc(-c2ccccc2)oc1NC(=O)c1ccccc1 is lower in inhibition: 0.62% for the first, 0.56% for the second.

Compared with CCN1CCCC1CNC(=O)c1ccc2c(c1)NC(=O)/C(=C\c1ccc(C)cc1)S2 (configuration not stated), O=C(NCC1CCCN1S(=O)(=O)c1cccs1)c1ccccc1F (configuration not stated) is lower in inhibition: 21.9% for the first, -4.78% for the second.

Compared with O=[N+]([O-])c1nn(-c2ccccc2)[n+]([O-])c1N1CCN(c2ccccc2)CC1, O=[N+]([O-])c1ccc2c(c1)c(-c1ccccc1)nc1nncn12 is lower in inhibition: 0.82% for the first, -1.91% for the second.

First: O=[N+]([O-])c1nn(-c2ccc3c(c2)OCCO3)n(O)c1=NC1CCCC1
Second: CN=c1c([N+](=O)[O-])nn(-c2ccc3c(c2)OCCO3)n1O
The inhibition of the first is higher: 15.3% for the first, 2.75% for the second.

First: O=[N+]([O-])c1ccc(-[n+]2c(-c3ccccc3)cc(-c3ccccc3)cc2-c2ccccc2)cc1
Second: CN(N=Nc1ccc([N+](=O)[O-])cc1)c1ccccc1
The inhibition of the first is lower: 0.94% for the first, 8.69% for the second.

Compared with O=C(CN1C(=O)NC2(CCOc3ccccc32)C1=O)NCCc1ccc(F)cc1 (configuration not stated), CCOn1c(=O)c(-c2ccc(F)cc2)[n+]([O-])c2ccccc21 is lower in inhibition: -8.82% for the first, -9.53% for the second.

First: N#CCCN1CCN(C2=NC(=O)/C(=C\c3cccs3)S2)CC1
Second: O=C1N2CCSC2=NC1(Nc1nccs1)C(F)(F)F (configuration not stated)
The inhibition of the first is higher: 8.67% for the first, -5.52% for the second.

Going from COc1cccc([C@@H]2CC=C(C(=O)O)[C@H](c3ccc(Br)cc3)N2S(=O)(=O)c2ccc(C)cc2)c1 to COc1ccc([C@@H]2CC=C(C(=O)O)[C@H](c3ccccc3)N2S(=O)(=O)c2ccccc2C)cc1, the inhibition rises from -4.53% to -3.46%.

First: CCCCN(C)c1ccc([N+](=O)[O-])cc1
Second: Cc1ccccc1-c1cc(=O)c2c(O)cccc2o1
The inhibition of the first is higher: 11.8% for the first, -13.3% for the second.

First: COc1ccc(/C=N/S(=O)(=O)c2cccs2)cc1
Second: COc1ccc(OC)c(-c2oc3ccccc3c(=O)c2O)c1
The inhibition of the first is higher: 4.61% for the first, -8.28% for the second.

First: Cc1cc2oc(=O)cc(-c3cc4ccccc4o3)c2cc1O
Second: O=c1cc2oc3cc(O)c(O)cc3c(-c3ccccc3O)c-2cc1O
The inhibition of the first is lower: -6.82% for the first, 4.83% for the second.

Compared with O=c1cc2oc3cc(O)c(O)cc3c(-c3ccccc3[N+](=O)[O-])c-2cc1O, COc1c(O)cc2oc(-c3ccc(O)c(O)c3)cc(=O)c2c1O is lower in inhibition: 20.1% for the first, 2.55% for the second.

First: CCCC(OC(=O)CC1Sc2ccccc2NC1=O)C(=O)NCc1ccco1 (configuration not stated)
Second: Cc1ccc(N=Nc2[nH]c3ccccc3c2O)cc1
The inhibition of the first is higher: 4.36% for the first, -4.85% for the second.

With COc1cccc(N=Nc2ccc3cccnc3c2O)c1 the inhibition was 6.02%.

In the case of CCOC(=O)C1=C(C)Nc2ncnn2C1c1ccc(N(C)C)cc1 (configuration not stated), the inhibition is reported as 6.88% and -12.7%.
